Compounds with a hit are over-represented: about 9.9% of the library has one in this group of screens.
Tau ThT inhib = tau fibrillization inhibition (ThT binding). 270,000 compounds, 2.1% hits. AID 1460. P10636. recombinant tau K18 P301L, heparin-induced fibrillization, ThT fluorescence. Potency, µM (titrated, usually from 57.4 µM), hits mostly inhibitors; active means well fitted curve in the direction sought with a large enough effect; inconclusive means small, poorly fitted or top-dose-only effect, or another doubt; inactive means no such curve, though single readings can be large; an effect the other way counts as inactive or inconclusive; further: nearly all actives have a fitted effect of over 55% in size
Target sequence (P10636 561-689 P618L limits assumed): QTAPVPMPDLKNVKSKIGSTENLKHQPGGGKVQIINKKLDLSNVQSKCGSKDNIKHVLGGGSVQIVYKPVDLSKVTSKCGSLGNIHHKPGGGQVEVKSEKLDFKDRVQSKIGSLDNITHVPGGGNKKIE
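Heparin-induced (20 uM) aggregation of recombinant human K18 P301L tau, 15 uM unlabeled with 0.24 uM labeled, pH 7 acetate buffer, 6 hr at 37 C with compound. Fibrils quantified by 30 uM ThT fluorescence after 1 hr ambient incubation.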
JMJD2E inh = blocks human JMJD2E demethylase activity. B2RXH2. JMJD2E catalytic domain, FDH-coupled NADH fluorescence (FDH is formaldehyde dehydrogenase). Potency, µM (highest dose often 57.1 µM), most hits filed as inhibitors. 230,000 compounds, 1.6% hits; further: nearly all actives have a fitted effect of over 50% in size
Target sequence (B2RXH2 1-337 limits assumed): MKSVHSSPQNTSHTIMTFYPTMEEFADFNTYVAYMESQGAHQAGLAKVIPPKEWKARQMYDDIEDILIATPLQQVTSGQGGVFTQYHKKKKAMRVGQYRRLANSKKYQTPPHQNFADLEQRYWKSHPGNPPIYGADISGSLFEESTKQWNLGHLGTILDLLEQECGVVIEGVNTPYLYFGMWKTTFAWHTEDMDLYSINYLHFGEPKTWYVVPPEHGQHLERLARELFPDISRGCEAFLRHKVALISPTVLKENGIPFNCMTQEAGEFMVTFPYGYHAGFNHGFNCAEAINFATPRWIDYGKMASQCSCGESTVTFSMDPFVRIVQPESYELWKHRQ
ALDH1A1 block = blocks purified human ALDH1A1 activity; 220,000 compounds, 7.3% hits; Purified ALDH1A1, NADH fluorescence, propionaldehyde substrate; P00352; AID 1030; Potency, µM (titrated, usually from 75.3 µM), usual class: inhibitors
Tau fibril FP = tau fibrillization inhibition (FP) | K18 P301L tau heparin fibrillization, Alexa594 FP, 6 h | Potency, µM (highest dose often 57.7 µM), usual class: inhibitors | 280,000 compounds, 0.39% hits | AID 1468; active means well fitted curve in the direction sought with a large enough effect; inconclusive means small, poorly fitted or top-dose-only effect, or another doubt; inactive means no such curve, though single readings can be large; an effect the other way counts as inactive or inconclusive; further: nearly all actives have a fitted effect of over 55% in size
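Heparin (20 uM) drove fibril formation of recombinant tau K18 P301L, 15 uM unlabeled with 0.24 uM Alexa 594 label, for 6 hr at 37 C in 100 mM sodium acetate pH 7. Fluorescence polarization (555/632 nm) read 1 hr after 30 uM ThT.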
HPGD inh = blocks human HPGD enzyme activity; P15428; purified HPGD, NADH fluorescence kinetic, PGE2 substrate; Potency, µM, hits mostly inhibitors; 150,000 compounds, 4.3% hits; AID 894
Target sequence (P15428 whole entry, looked up): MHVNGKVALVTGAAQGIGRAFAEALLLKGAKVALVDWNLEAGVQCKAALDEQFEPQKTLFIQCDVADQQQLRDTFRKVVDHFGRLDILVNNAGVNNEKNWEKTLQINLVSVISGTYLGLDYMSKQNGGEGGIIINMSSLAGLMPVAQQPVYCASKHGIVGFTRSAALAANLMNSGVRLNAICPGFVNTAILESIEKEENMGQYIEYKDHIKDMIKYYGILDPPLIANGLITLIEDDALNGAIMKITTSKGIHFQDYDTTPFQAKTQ
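20 nM HPGD preincubated 15 min at room temperature with compound in 50 mM Tris-HCl pH 8, 0.01% Tween 20. Started with 1 mM NAD+ and 30 uM prostaglandin E2; NADH fluorescence (360/450 nm) read 5 times over 30-s intervals, last minus first.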
Tau fluor counter = counter-screen for tau fibril formation inhibitors; 280,000 compounds, 0.93% hits; Potency, µM (series often up to 57.7 µM); tau K18 P301L (four-repeat tau fragment) Alexa594 fluorescence, heparin fibrillization; active means well fitted curve in the direction sought with a large enough effect; inconclusive means small, poorly fitted or top-dose-only effect, or another doubt; inactive means no such curve, though single readings can be large; an effect the other way counts as inactive or inconclusive; further: nearly all actives have a fitted effect of over 55% in size
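Human K18 P301L tau (15 uM unlabeled plus 0.24 uM Alexa 594-labeled, final) in 100 mM sodium acetate pH 7 was mixed with compound and 20 uM heparin and incubated 6 hr at 37 C.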
Numbers stand for hits; 0 = inactive; ? = inconclusive; - = no result given; ! = not active in a repeat; [ ] = remark or other dose. Unless noted, the call rests on the fitted dose curve; in most records, active means well fitted inhibition curve with a large enough effect (not every such curve was filed as active); inconclusive means small, poorly fitted or top-dose-only effect, or another doubt; inactive means no such curve, though single readings can be large or run the other way.

SMILES | Tau ThT inhib | JMJD2E inh | ALDH1A1 block | Tau fibril FP | HPGD inh | Tau fluor counter
CN(CC(=O)Nc1ccc(Cl)cc1)CC(=O)Nc1ccc(C(N)=O)cc1 | 0 | 0 | 32µM | 0 | - | 0
CCCC(c1cc(C(C)(C)C)c(O)cc1C)c1cc(C(C)(C)C)c(O)cc1C | - | - | 0[13.5 µM] | - | 0 | -
CCOc1cc(CN2CCN(c3ccc(C(C)=O)cc3)CC2)ccc1OC | ? | 0 | 17.8µM | 0 | 0 | 0
COc1ccc(OCC(=O)OCC(=O)NCc2ccco2)cc1 | 0 | 0 | 0 | 0 | 0 | 0
CCN(CC)c1ccc(C=NCCc2ccc(S(N)(=O)=O)cc2)cc1 | 0 | 0 | 0.126µM | 0 | - | 0
CN(C(=O)CSc1nc2ccccc2[nH]1)c1ccc(F)cc1 | 0 | - | - | 0 | - | 0
CCOC(=O)COc1ccc(C)cc1C(=O)c1ccn2nc(-c3ccc(F)cc3)cc2n1 | 0 | - | - | 0 | - | 0
O=[N+]([O-])c1ccccc1NCCOc1ccccc1 | ? | 0 | 0 | ? | 0 | 0
O=C(CCN1CCN(c2ccc(F)cc2)CC1)Nc1ccc(F)cc1 | 0 | 0 | 0 | 0 | 0 | 0
c1ccc(Cn2cc(CSc3ccccc3)nn2)cc1 | 0 | 0 | - | 0 | - | 0
O=C(N/N=C/c1c[nH]c2ccccc12)c1ccn(Cc2ccc(Cl)cc2Cl)n1 | ? | 0 | 0 | 0 | ? | 12.6µM[quencher]
O=C(Nc1ccccc1)Nc1cc(Cl)cc(Cl)c1 | ? | 0 | 0 | 11.2µM | 0 | ?
CCOC(=O)c1c(NC(=O)CN2CCCCC2)sc(CN(C)C)c1-c1ccccc1 | 0 | 0 | 0 | 0 | - | 0
C=CCSc1nc2c(c(=O)[nH]c(=O)n2C)n1Cc1ccc(C)cc1 | 0 | 0 | 0 | 0 | 25.1µM | 0
CCCCCCCC(=O)NN=C1CCN(Cc2ccccc2)CC1 | 0 | 0 | 0 | 0 | 0 | 0
NC(=S)Cc1nc(-c2ccc(Cl)cc2)cs1 | 15.8µM | 0 | 2µM | ? | - | ?
O=C(NCCCN1CCOCC1)C(=O)N/N=C/c1c(Cl)cccc1Cl | 0 | 0 | 0 | 0 | - | 0
CCOC(=O)c1ccc(N2C(=O)c3[nH]nc(-c4ccc(C)cc4)c3C2c2cccs2)cc1 (stereo not given) | 0 | - | - | ? | - | 0
Cn1c(CCNC(=O)c2ccco2)nc2cc(NC(=O)c3ccco3)ccc21 | 0 | 0 | ? | 0 | 0 | 0
O=c1c(-c2ccco2)[n+]([O-])c2ccccc2n1OCc1ccccc1 | 0 | ? | 22.4µM | 0 | ? | 0
CC1=NN(c2ccccc2)C(=O)C1 | ? | ? | 10µM | 0 | 0 | 0
CCOc1ccc(-c2nn(CC(=O)NC3CCCCC3)c3c2cnc2ccc(C)cc23)cc1 | 0 | - | - | 0 | - | 0
CC(=O)N1CCN(c2ccc([N+](=O)[O-])c(NCC3CCCO3)c2)CC1 (stereo not given) | 14µM | 0 | 0 | 0 | 0 | 0
O=C(CCN1CCN(S(=O)(=O)c2ccc(Br)cc2)CC1)Nc1ccccc1F | 0 | 0 | ? | 0 | - | 0
CCOC(=O)N1CCC2(CC1)OC(=O)C(C)=C2C(=O)NCc1cccc(F)c1 | 0 | - | - | 0 | - | 0
SMILES | Tau ThT inhib | JMJD2E inh | ALDH1A1 block | Tau fibril FP | HPGD inh | Tau fluor counter
Cc1ccc(NC(=O)Cn2nc(C(F)(F)F)c3c2CCC3)cc1C | 0 | - | - | ? | - | 0
Cc1cc(C(=O)C(C)Cl)c(C)n1Cc1ccco1 (stereo not given) | 0 | 0 | 7.1µM | 0 | - | 0
CCN(CCCNC(=O)CCNC(=O)Cn1ccc2ccccc2c1=O)c1ccccc1 | 0 | 0 | ? | 0 | 0 | 0
O=C(c1ccco1)N1CCN(Cc2nc(Cc3ccccc3)no2)CC1 | 0 | 0 | 22.4µM | 0 | - | 0
CC(=O)N1CCN(c2ccc(NCc3ccc(C)s3)cc2)CC1 | ? | ? | 25.1µM | ? | 0 | ?
CC(C)(C)OC(=O)[C@H](Cc1ccccc1)NC(=O)c1[nH]cnc1C(=O)Nc1cccc(Cl)c1 | 0 | ? | - | 22µM | - | ?
Cc1ccc(OCC(=O)Nc2ccccc2F)cc1C | 0 | 0 | 0 | 0 | - | 0
O=C(Nc1ccc(S(=O)(=O)Nc2ncccn2)cc1)c1cc(=O)c2ccccc2o1 | 0 | - | - | 0 | - | 0
COc1ccccc1N1CCN(CCCNC(=O)c2cnn(-c3cccc(Cl)c3)c2C2CCN(C(=O)OC(C)(C)C)CC2)CC1 | ? | - | - | 0 | - | 0
CC(C)(C)c1ccc(S(=O)(=O)N2CCC(CO)(CC3CCCCO3)CC2)cc1 (stereo not given) | ? | 0 | 0.316µM | 0 | - | 0
CCOC(=O)C1CCN(C(=O)CSc2nccc(C)n2)CC1 | 0 | 0 | 0 | 0 | - | 0
N[C@@H](Cc1nn[nH]n1)C(=O)O | - | - | 0[13.5 µM] | - | 0 | -
COCCNc1nc(-c2ccoc2)nc2ccccc12 | - | - | 0 | - | - | -
Oc1ccc2ccccc2c1/C=N/c1nc2c(s1)CCCC2 | 32µM | ? | ? | ? | 0 | ?
O=C(O)c1cc(N(Cc2ccccc2O)Cc2cc(O)ccc2O)ccc1O | 18µM | - | ? | 0 | ? | ?
CC[n+]1ccc2cc(OC)c(OC)cc2c1Cc1ccc(OC)c(OC)c1 | 0 | 25.1µM | 0 | 0 | - | 0
CC(OC(=O)CCc1c[nH]c2ccccc12)C(=O)c1ccccc1 (stereo not given) | ? | 0 | 0 | 0 | - | 11µM[quencher]
COc1cccc(OCc2ccc(C(=O)NCC3CCCO3)cc2)c1 (stereo not given) | 0 | 0 | 0 | 0 | 10µM | 0
O=C(NCc1ccco1)C1CCCN1C(=O)Nc1ccccc1Cl (stereo not given) | 0 | 0 | 0 | 0 | - | 0
CC1CCCN(C(=O)c2cc(F)c(F)cc2Cl)C1 (stereo not given) | 0 | 0 | 0 | 0 | 6.3µM | 0
CC(=O)c1ccc(OC2C(O)COC2/C=C/c2ccc(Cl)cc2)cc1 (stereo not given) | 0[11.5 µM] | - | 3.98µM! | 0[11.6 µM] | - | 0[11.6 µM]
COc1ccc(CC(=O)Nc2cccc(SC)c2)cc1OC | 0 | 0 | 0 | 0 | - | 0
N#Cc1ccc(NC(=O)COCc2cc(-c3ccco3)on2)cc1 | 0 | - | - | 0 | - | 0
CCCC(=O)N1CCN(c2ccc([N+](=O)[O-])cc2Cl)CC1 | ? | 0 | ? | 0 | 0 | 0
O=C/C=C/c1ccc(O)cc1 | ? | 28µM | 3.5µM | 0 | 0 | ?
COc1cc(/C=C2/C(=O)NN(c3cccc(C)c3)C2=O)ccc1OC(=O)c1ccco1 | ? | 0 | 3.16µM | ? | 2µM | ?
O=c1cc(CSc2ccccc2)[nH]c(=S)[nH]1 | 0 | 0 | 28.2µM | 0 | 0 | 0
COc1ccccc1CNC(=O)c1ccc(N2CCOCC2)c([N+](=O)[O-])c1 | ? | 0 | ? | 0 | - | 0

Screens: PubChem BioAssay, National Center for Advancing Translational Sciences (NCATS)
